In PubChem BioAssay AID1259416 (Broad Institute, 2018):
“And” between values parts separate entries of the source, which are not always exact repeats. Equal values may be shown once. The whole screen tested about 69,000 compounds, of which about 2,600 (3.8%) were called active. No stated cut-off is given here; in the data, active means activity change below about -70% (passing the limit was not always enough); inconclusive means no clear call, values can overlap the other calls. Shown is part of a subset that was picked to be rich in actives. The source holds several records for some structures; these can differ, active in one and inactive in another.

Experiment: T. gondii growth inhibition with IFN-gamma, primary screen, cell-based (AID 1259416);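 further: host cells are HeLa cells infected with Toxoplasma gondii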
Conditions: Toxoplasma gondii growth in IFN-gamma-treated host cells; stronger effect = lower value; concentration not given here

Row | Structure (SMILES) | activity change, negative = inhibition
1 | CN1CCN(c2ccc3nc(-c4c(N)c5c(F)cccc5[nH]c4=O)[nH]c3c2)CC1 | -66.4% (inactive) and -77.3% (active)
2 | Cc1cccc(C)c1-c1c(-c2ccccc2)ncn1CCCCN | -13.6% (inactive)
3 | COc1cccc(OCC(=O)NCCc2sc(-c3cccc(F)c3)nc2C)c1 | 11.4% (inactive)
4 | Cc1c(C(=O)N2CCCCC2)oc2ccc3c(c12)C(=O)CC1(CCCCCC1)O3 | -112% (active)
5 | COc1cccc(NC2COC3(CCN(S(=O)(=O)c4cccc(F)c4)CC3)C2)c1 (centres undefined) | -1.19% (inactive)
6 | CS(=O)(=O)N1CCCC1c1cccc(Nc2nccs2)n1 (centres undefined) | -21.8% (inactive)
7 | COCCC(=O)N1CCN(CC2CC2)c2nc(C)ccc2C1 | -15.5% (inactive)
8 | CC1=C(C(=O)NCCCN2CCCCC2)C2(CCN(S(C)(=O)=O)CC2)OC1=O | 16.4% (inactive)
9 | CC(=O)Nc1ccc(-c2cn3nc(C)c(C)nc3n2)cc1 | -0.582% (inactive)
10 | CC(C)C(=O)NS(=O)(=O)c1ccc(NC(=O)c2ccccc2)cc1 | 5.8% (inactive)
11 | Clc1ccc(-c2noc3c2CN(CCn2cc(Cl)cn2)CC3)cc1 | -72.1% (active)
12 | CCCNc1ncc(-c2nccn2CC2CCOCC2)cn1 | 0.573% (inactive)
13 | CC(C)CN1CC[C@H]2[C@H](CC1)S(=O)(=O)CCN2C(=O)c1ccccc1 | 3.93% (inactive)
14 | O=C1CCc2cc(S(=O)(=O)Nc3cccc(Cl)c3)cc3c2N1CC3 | -27.2% (inactive)
15 | COc1cc2c(cc1CNCC(=O)Nc1ccc(C)cc1C)OCCO2 | -7.55% (inactive)
16 | CN1CCN(C(=O)c2cncc(N3CCC4(CCOCC4)CC3)n2)CC1 | -7.63% (inactive)
17 | CN(C)S(=O)(=O)c1ccc2c(c1)cc(C(=O)NCc1cccc(F)c1)n2Cc1ccncc1 | 104% (inactive)
18 | C[C@H]1O[C@@H](O[C@H]2[C@@H](O)C[C@H](O[C@H]3[C@@H](O)C[C@H](O[C@H]4CC[C@]5(C)C6C[C@@H](O)[C@]7(C)[C@@H](C8=CC(=O)OC8)CC[C@]7(O)C6CC[C@@H]5C4)O[C@@H]3C)O[C@@H]2C)C[C@H](O)[C@@H]1O (some centres undefined) | -64.8% (inactive) and -73.6% (active)
19 | CN(C)C(=O)[C@@H]1CCS(=O)(=O)[C@H]2CN(C(=O)NCc3ccccc3)C[C@@H]12 | 7.18% (inactive)
20 | CCN1CCO[C@H]2CN(S(=O)(=O)c3cccs3)CC[C@@H]2C1 | 1.58% (inactive)
21 | O=C(C1CCCCC1)N1CCC2(CC1)Nc1ccc(Cl)cc1-n1cccc12 | -85.4% (active)
22 | Cc1noc(C)c1S(=O)(=O)N(C)C[C@@H]1OCCCC[C@H](C)Oc2ccc(NC(=O)CCC(F)(F)F)cc2C(=O)N([C@H](C)CO)C[C@H]1C | 94.9% (inactive)
23 | COCC(=O)Nc1ccc(-c2nc(Cn3nc(C)cc3C)c(C)o2)cc1 | -41.3% (inactive)

Row | Structure (SMILES) | activity change, negative = inhibition
24 | Cc1cc(C(F)F)nn1CC(=O)NCCn1ncc(-c2ccncc2)c1-c1cccs1 | -65.9% (inactive)
25 | Cc1ccc(Cl)cc1NC(=O)CN1C(=O)CCc2cc(S(=O)(=O)N3CCCCC3)ccc21 | 0.0244% (inactive)
26 | Cc1nn(-c2ccccc2)c(C)c1-c1ccnc(NCc2cnc3ccccn23)n1 | -82.8% (active)
27 | CO[C@@H]1CN(C)C(=O)c2cc(NC(=O)NC3CCCCC3)ccc2OC[C@H](C)N(CC2CCOCC2)C[C@H]1C | -30.9% (inactive)
28 | Cc1oc(C(C)(C)C)cc1C(=O)Nc1ccc(SCc2cccc(Cl)c2F)cc1 | -75.3% (active)
29 | COCc1ncn2c1CN(C(=O)c1cnc(C)cn1)CCC2 | 16.2% (inactive)
30 | Cc1ccc(NC(=O)CC(=O)NCCc2cnc[nH]2)cc1Cl | 5.77% (inactive)
31 | O=C(Cc1ccc(F)cc1)N1CC[C@@H](O)[C@@H]1Cc1ccccc1 | -30.4% (inactive)
32 | O=S(=O)(c1ccccc1)N1[C@H](CO)[C@@H]2c3ccccc3NC[C@@H]21 | -13.4% (inactive)
33 | O=C(Nc1cnc2n1CCCC2)c1ccccc1-n1cncn1 | -1.83% (inactive)
34 | COc1ncccc1CN1CCc2[nH]cnc2C1Cc1ccccc1 (centres undefined) | -52.3% (inactive)
35 | OC(Cn1cnc(-c2ccccc2)c1-c1ccccc1)Cn1c2ccccc2c2ccccc21 (centres undefined) | -85.9% (active)
36 | Cc1ccc(C2(O)CCN(C(=O)c3noc(C)c3CO)CC2)nc1 | -2.58% (inactive)
37 | O=C(C1CCOCC1)N1CC(=O)N2[C@H](CO)[C@H](c3ccc(C#CC4CCCCC4)cc3)[C@H]2C1 | 19.2% (inactive)
38 | O=C1CCCN1CC1CN(Cc2ccccn2)Cc2nccn2C1 (centres undefined) | -70.8% (active)
39 | C/C(=N/N1CCN(Cc2cccc3ccccc23)CC1)c1cccnc1 | -96% (active)
40 | CC(=O)Nc1ccc(NC(=O)CSc2nnnn2C2CCCCC2)cc1 | 2.96% (inactive)
41 | CCOc1ccc(-c2nc3c(s2)CN(S(=O)(=O)c2cccc(C)c2)CC3)cc1 | 4.52% (inactive)
42 | Cc1ccc(C(=O)N2CCC3(CC2)CCN(c2cnn(C)c2)C3=O)cc1 | 19.8% (inactive)
43 | Cc1cccc(-c2nc(C)c(CCNC(=O)C(=O)Nc3cccc(Cl)c3)s2)c1 | -6.82% (inactive)
44 | COc1ccc2c(c1)NC1(CCN(S(=O)(=O)c3ccc(F)c(Cl)c3)CC1)c1cccn1-2 | 11.3% (inactive)
45 | CC(C)Cn1ncc2c1NC(=O)CC2c1csc(-c2ccccc2)n1 (centres undefined) | -98.9% (active)
46 | Cc1nc(C)n(CCC(=O)N2CCN(S(=O)(=O)c3ccccc3)CC2)n1 | 55.6% (inactive)

Row | Structure (SMILES) | activity change, negative = inhibition
47 | Cc1nn(-c2ccccc2)c(C)c1CCC(=O)Nc1nc(C(C)C)cs1 | -0.863% (inactive)
48 | COc1ccc2c3c(n(C)c2c1)[C@H](CO)N(Cc1ccccc1Cl)CC31CN(C(=O)CN(C)C)C1 | -29.5% (inactive)
49 | CCN(CC)Cc1cnc2n1CCN(Cc1csc(C)n1)CC2 | 4.3% (inactive)
50 | C[C@H]1CN([C@@H](C)CO)C(=O)CCCn2cc(nn2)CO[C@@H]1CN(C)S(=O)(=O)c1ccc(-n2cccn2)cc1 | -30.5% (inactive)
51 | Cc1nc(Nc2ccc(Cl)cc2)sc1C(=O)c1ccncc1 | 0.796% (inactive)
52 | Cc1csc(CCCNc2cc(N(C)C)ncn2)n1 | -14.5% (inactive)
53 | CCc1[nH]c2c(CNS(=O)(=O)N(C)C)cc(C)cc2c1C | -4.66% (inactive)
54 | C[C@@H]1CN([C@@H](C)CO)C(=O)c2cc(NS(=O)(=O)c3ccccc3)ccc2O[C@@H](C)CCCCO[C@H]1CN(C)C(=O)C1CCCCC1 | -14.8% (inactive)
55 | CC1=NOC(C)(CNC(=O)c2csc(-c3cccs3)n2)C1 (centres undefined) | -3.52% (inactive)
56 | CC(C)(C)CC(=O)OCC(=O)[C@@]1(O)CCC2C3CCC4=CC(=O)C=C[C@]4(C)C3[C@@H](O)C[C@@]21C (some centres undefined) | 6.39% (inactive)
57 | COc1ccc(-c2nc(Nc3ccc(C(C)C)cc3)c3ccccc3n2)cc1 | -22% (inactive)
58 | Cc1ccc(-c2nc3c(s2)CN(C(=O)Nc2ccc(C)cc2C)CC3)cc1 | 210% (inactive)
59 | COC(=O)c1ccc(-c2noc(-c3c(O)c4ccccc4[nH]c3=O)n2)cc1 | 21.8% (inactive)
60 | COC(=O)Nc1nc2ccc(C(=O)C3CC3)cc2[nH]1 | -69.3% (inactive)
61 | COCCn1c(C(=O)NCCCN(C)C)cc2c1c1ccccc1n2C | -12.8% (inactive)
62 | O=C(Nc1ccc(F)cc1F)N1CCCN(CCOc2ccccc2)CC1 | 8.95% (inactive)
63 | COc1ccc(CNC(=O)c2c(O)c3cccnc3n(-c3ccc(F)cc3)c2=O)cc1 | 85.2% (inactive)
64 | COCCN1CC[C@@H]2C[C@@H](C(=O)N3CCCCO3)O[C@@H]2C1 | -6.09% (inactive)
65 | COc1ccc(S(=O)(=O)Nc2ccc3c(c2)C(=O)N([C@@H](C)CO)C[C@@H](C)[C@H](CN(C)Cc2ccc(C(F)(F)F)cc2)OCCCC[C@@H](C)O3)cc1 | -112% (active)
66 | CC(NC(=O)CCc1c[nH]c2ccccc12)c1cn2ncsc2n1 (centres undefined) | 23.4% (inactive)
67 | O=S(=O)(NCc1ccccc1)N1CCCC1c1ccccn1 (centres undefined) | -3.86% (inactive)
68 | C=CCNC(=O)c1c(O)c2cccnc2n(-c2cccc(F)c2)c1=O | -76.4% (active)
69 | O=C(O)CSc1nnc(-c2ccn[nH]2)n1-c1ccccc1Cl | 55.4% (inactive)

Row | Structure (SMILES) | activity change, negative = inhibition
70 | Cc1ncc(CN2CCC(Oc3cccc(C(=O)NCc4ccccc4)c3)CC2)s1 | -28.1% (inactive)
71 | O=C(CSc1nc2ccc(N3C(=O)c4ccccc4C3=O)cc2s1)N1CCOCC1 | 1.26% (inactive)
72 | O=C(CCC1(c2ccccc2)NC(=O)NC1=O)Nc1ccc(N2CCCCC2)c(F)c1 (centres undefined) | -25.7% (inactive)
73 | COc1ccc(-c2nc(C)c(CCNC(=O)C(=O)Nc3cccc(OC)c3)s2)cc1 | 487% (inactive)
74 | Cc1cc(C)c2c(n1)sc1c(=O)n(C)cnc12 | -4.83% (inactive)
75 | CC(C)N1CCN(C(=O)c2csc(-c3ccc(N4CCCC4)nc3)n2)CC1 | -27.3% (inactive)
76 | Cn1cc(CN2CCc3ncnc(-c4ccccc4)c3CC2)cn1 | -8.43% (inactive)
77 | CCN1C(=O)[C@H]2CN(c3ncccn3)C[C@@H]2C12CCN(S(=O)(=O)CC(C)C)CC2 | -13.4% (inactive)
78 | COc1cc(NC(=O)Nc2cccc(CNC(=O)O[C@H]3CCOC3)c2)ccc1-c1cnco1 | -72.9% (active)
79 | Cc1noc2nc(C3CCCN(C(=O)CCc4ccccc4)C3)cc(C(F)F)c12 (centres undefined) | -93.3% (active)
80 | C[C@H]1CN([C@@H](C)CO)S(=O)(=O)c2ccc(C#Cc3cccc(F)c3)cc2O[C@@H]1CN(C)S(=O)(=O)c1cn(C)cn1 | -91.2% (active)
81 | COc1ccc2c(c1)NC1(CCN(S(=O)(=O)c3c(C)nn(C)c3C)CC1)c1cccn1-2 | 1.37% (inactive)
82 | Cc1cccnc1N1C[C@H]2CN(c3cnn(C)c3)C(=O)[C@@H]2C1 | -73.4% (active)
83 | Cn1c(=O)c2nc(-c3ccc(I)cc3)oc2c2ccccc21 | -20.4% (inactive)
84 | CCOc1ccccc1NC(=O)OC1CCCN1C(=O)NCc1ccccc1 (centres undefined) | -2.55% (inactive)
85 | Cc1ccc(CC(=O)c2cccnc2)cc1 | 14% (inactive)
86 | C[C@H]1CN([C@@H](C)CO)C(=O)c2ccccc2-c2ccccc2CO[C@H]1CN(C)C(=O)Nc1ccc(-c2ccccc2)cc1 | -62.1% (inactive)
87 | CCCn1cc(C(=O)N(Cc2ccccn2)CC2CCCO2)c(C)n1 (centres undefined) | -1.25% (inactive)
88 | Clc1cccc(-c2nnc(-c3nc(NC4CCCC4)c4ccccc4n3)o2)c1 | -77.4% (active)
89 | COCCN1CC2(CCOCC2)c2cc(NC(=O)C3CCC3)ccc21 | -48.6% (inactive)
